From PubChem BioAssay
A selection: hits, their analogues and other compounds. The true share with any hit is near 21%.
DT40 TDP1 no CPT = qHTS for Inhibitors of human tyrosyl-DNA phosphodiesterase 1 (TDP1): qHTS in cells in absence of CPT. DT40 Tdp1-/- hTDP1 cells, no CPT, ATP luminescence, 48 h. Potency, µM (top dose mostly 46.2 µM), without a hit: top-dose activity change, negative = growth inhibition, usual class: inhibitors. 420,000 tested, 15% active. AID 686978, 2013; note: potency is the fitted concentration of half-maximal effect; nearly all actives have a fitted effect of over 55% in size
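No-CPT arm: Tdp1-/-;hTDP1 DT40 cells (400/well) plus compounds, incubated ≥48 hr at 37 °C. Readout CellTiter-Glo luminescence.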
RORg inh = qHTS for inhibitors of ROR gamma transcriptional activity; Potency, µM (doses to about 53.6 µM), inactives show top-dose activity change, negative = inhibition, most hits filed as inhibitors; 310,000 tested, 5.4% active; Nuclear receptor ROR-gamma (Mus musculus), P51450; Drosophila S2 Gal4-RORgamma UAS-luciferase reporter, 20 h; note: potency is the fitted concentration of half-maximal effect; nearly all actives have a fitted effect of over 60% in size
Target sequence (P51450 whole entry, looked up, the tested form may be a part): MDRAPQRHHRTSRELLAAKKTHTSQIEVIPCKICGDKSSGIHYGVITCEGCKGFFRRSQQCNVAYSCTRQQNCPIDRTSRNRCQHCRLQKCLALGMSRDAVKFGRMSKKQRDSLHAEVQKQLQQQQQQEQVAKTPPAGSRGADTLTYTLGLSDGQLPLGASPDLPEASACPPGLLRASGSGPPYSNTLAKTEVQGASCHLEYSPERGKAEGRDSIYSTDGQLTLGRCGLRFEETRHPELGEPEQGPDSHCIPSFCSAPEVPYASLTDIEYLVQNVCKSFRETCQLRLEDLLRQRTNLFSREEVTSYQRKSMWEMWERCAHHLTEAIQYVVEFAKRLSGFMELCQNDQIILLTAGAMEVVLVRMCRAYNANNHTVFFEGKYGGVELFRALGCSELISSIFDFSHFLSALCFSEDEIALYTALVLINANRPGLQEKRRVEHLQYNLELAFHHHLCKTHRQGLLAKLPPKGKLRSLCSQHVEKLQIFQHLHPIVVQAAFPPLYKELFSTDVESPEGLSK
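Drosophila Schneider cells stably carrying a metallothionein-driven Gal4 DBD–ROR gamma fusion and a UAS-Photinus luciferase reporter were exposed to compound for 1 hr, then induced with copper sulfate (700 uM final) for 20 hr at ambient temperature before luminescence reading.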
TDP1 cell CPT = qHTS for Inhibitors of human tyrosyl-DNA phosphodiesterase 1 (TDP1): qHTS in cells in presence of CPT. 420,000 tested, 12% active. chicken DT40 Tdp1-/-;hTDP1 cells + 20 nM CPT, ATP luminescence, 48 h. Potency, µM (titrated, usually from 46.2 µM), for inactives: at the top dose activity change, negative = growth inhibition, usual class: inhibitors. AID 686979, 2013; note: potency is the fitted concentration of half-maximal effect; nearly all actives have a fitted effect of over 55% in size
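Chicken DT40 Tdp1-/- cells stably complemented with human TDP1 were seeded at 400 cells/well in medium containing 20 nM camptothecin, exposed to pin-transferred compounds, and grown at 37 °C for at least 48 hr. Viability was read as ATP luminescence.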
IL1B secr inh = qHTS for Inhibitors of Inflammasome Signaling: IL-1-beta AlphaLISA Primary Screen; 360,000 tested, 4.7% active; activity change, % at 57.5 µM; THP-1 LPS/ATP IL-1B secretion, AlphaLISA, 16 h; hits give low values; in the data active = activity change below about -50%; inconclusive = mostly about -30% to -49%
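THP-1 cells pretreated 1 hr with compounds (up to 57.5 uM final), then stimulated with LPS (250 ng/mL final) plus ATP (1.25 mM final); secreted IL-1B measured by AlphaLISA after 16 hr, decreased signal indicating inhibition.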
VP16 counter = VP16 counterscreen qHTS for inhibitors of ROR gamma transcriptional activity; Potency, µM (doses to about 53.6 µM), for inactives: at the highest dose activity, negative = inhibition, usual class: inhibitors; 310,000 tested, 3.5% active; Drosophila S2 Gal4-VP16 UAS-luciferase, luminescence, 20 h; AID 2546, 2010;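 note: Gal4-VP16 expression switched on by copper sulfate through the metallothionein promoter; potency is the fitted concentration of half-maximal effect; nearly all actives have a fitted effect of over 50% in size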
ELG1 repair inh = qHTS screen for small molecules that inhibit ELG1-dependent DNA repair in human embryonic kidney (HEK293T) cells expressing luciferase-tagged ELG1; HEK293T ELG1-luciferase reporter, luminescence, 16 h; DNA damage induced by 5-fluorouridine; Potency, µM (highest dose often 46.1 µM), without a hit: at the top dose activity change, negative = inhibition, actives largely listed as inhibitors; 330,000 tested, 2.3% active; note: potency is the fitted concentration of half-maximal effect; nearly all actives have a fitted effect of over 55% in size
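Cells (2,000 per well) received 5-fluorouridine plus test compound or DMSO and were incubated 16 hr at 37 °C, 5% CO2. Luciferase activity was read by luminescence 30 min after ONE-Glo addition; signal suppression marked inhibition of damage-induced ELG1 function.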
Starred values were filed as active, the others as inactive; [ ] = remark or other dose. Unless noted, calls come from the whole dose curve; as a rule, active = well fitted curve in the direction sought with a large enough effect; inconclusive = small, poorly fitted or top-dose-only effect, or another doubt; inactive = no such curve, though single readings can be large; an effect the other way counts as inactive or inconclusive. % is set by controls: 0 for no effect and ±100 for the full control effect.

How did COc1ccc(C2CC(=O)N(Cc3ccc(C)cc3)c3c2c(C)nn3-c2nc(C)cc(C)n2)c(OC)c1 (stereo not drawn) do in these assays?
DT40 TDP1 no CPT: -53%; TDP1 cell CPT: inconclusive

How did CCOc1ccc(CC(=O)NCCc2sc(-c3cccc(F)c3)nc2C)cc1 do in these assays?
DT40 TDP1 no CPT: -30%; TDP1 cell CPT: inconclusive

How did CCOCCCn1c(SCC(=O)NC2CCCCC2)nc2ccccc2c1=O do in these assays?
DT40 TDP1 no CPT: inconclusive; TDP1 cell CPT: inconclusive; IL1B secr inh: 3

What do the screens show for `CC(C)(C)NC[C@H](O)COc1cccc2c1CCC(=O)N2`?
RORg inh: 6%[2.98 µM]; VP16 counter: 2%[17 µM]

How did Cc1ccccc1NC(=O)CNC(=O)N1CC(=O)Nc2ccccc21 do in these assays?
DT40 TDP1 no CPT: 5%; TDP1 cell CPT: 3%; IL1B secr inh: 20

How did COc1ccccc1N/C=C/C(=C(C#N)C#N)N(C)C do in these assays?
DT40 TDP1 no CPT: inconclusive; RORg inh: -8%; TDP1 cell CPT: 4%; IL1B secr inh: -9; VP16 counter: 3%; ELG1 repair inh: 8%

How did CCc1cc2c(C)ccc(C)c2nc1SCC(=O)Nc1c(C)[nH]c(=O)[nH]c1=O do in these assays?
DT40 TDP1 no CPT: inconclusive; RORg inh: 6%; TDP1 cell CPT: 21µM*; IL1B secr inh: -5; VP16 counter: inconclusive; ELG1 repair inh: inconclusive

How did COCCn1c(C23CC4CC(CC(C4)C2)C3)n[nH]c1=S do in these assays?
DT40 TDP1 no CPT: inconclusive; RORg inh: 4µM*; TDP1 cell CPT: inconclusive; IL1B secr inh: 7; VP16 counter: 1.1µM*; ELG1 repair inh: inconclusive

What do the screens show for `CC(C)c1ccc2occ(CC(=O)Nc3ccccc3Cl)c2c1`?
DT40 TDP1 no CPT: inconclusive; TDP1 cell CPT: -15%

What do the screens show for `CCc1ccccc1N1C(=O)N(C)c2ccccc2S1(=O)=O`?
DT40 TDP1 no CPT: inconclusive; TDP1 cell CPT: -21%

How did CC1=NN(c2ccc(C(F)(F)F)cn2)C(=O)C1 do in these assays?
DT40 TDP1 no CPT: inconclusive; RORg inh: inconclusive; TDP1 cell CPT: 23µM*; IL1B secr inh: -1; VP16 counter: 11%; ELG1 repair inh: -2%

What do the screens show for `CCc1ccc(NC(=O)CSC2=Nc3ccccc3C3=NC(CCC(=O)NCc4ccccc4)C(=O)N23)cc1` (stereo not drawn)?
DT40 TDP1 no CPT: 23µM*; TDP1 cell CPT: inconclusive

How did COc1ccc(/C=C/C(=O)C(C)(C)C)cc1OC do in these assays?
DT40 TDP1 no CPT: inconclusive; RORg inh: 15%; TDP1 cell CPT: -5%; IL1B secr inh: inconclusive; VP16 counter: -4%; ELG1 repair inh: 17%

Results for COC(=O)CNC(c1ccccc1)c1cc(Br)ccc1NC(=O)c1ccccc1 (stereo not drawn) ?
DT40 TDP1 no CPT: inconclusive; TDP1 cell CPT: 21µM*

Results for C=CCN1C(=O)/C(=c2\sc3nc(=O)c(Cc4ccccc4)nn3c2=O)c2ccccc21 ?
DT40 TDP1 no CPT: -9%; RORg inh: 11µM*; TDP1 cell CPT: -6%; IL1B secr inh: -14; VP16 counter: inconclusive; ELG1 repair inh: -5%

Results for CCOc1ccc(N2C(=O)CC(N(CCc3ccccc3)C(=O)/C=C/C(=O)O)C2=O)cc1 (stereo not drawn) ?
DT40 TDP1 no CPT: 27%; RORg inh: -31%; TDP1 cell CPT: 24%; IL1B secr inh: 9; VP16 counter: 7%; ELG1 repair inh: 6%

What do the screens show for `COc1ccc(C(=O)Nc2ccc(-n3nncc3-c3ccc(OC)c(OC)c3)cc2)cc1`?
DT40 TDP1 no CPT: 21µM*; TDP1 cell CPT: 21µM*

Results for Cc1onc(-c2cccc(Cl)c2Cl)c1C(=O)O/N=C(\N)c1ccc([N+](=O)[O-])o1 ?
DT40 TDP1 no CPT: inconclusive; RORg inh: -5%; TDP1 cell CPT: inconclusive; VP16 counter: -5%; ELG1 repair inh: inconclusive

How did COc1cc(=O)n2c(c1C(=O)N(C)Cc1nonc1C)CCN(Cc1cc(C)ccc1C)CC2 do in these assays?
DT40 TDP1 no CPT: -30%; TDP1 cell CPT: -1%[9.04 µM]

Results for CCN1C(=O)[C@H]2[C@@H](c3ccc(OC)cc3)N[C@]3(CCCN(Cc4ccc(Br)cc4)C3=O)[C@H]2C1=O ?
DT40 TDP1 no CPT: 26µM*; TDP1 cell CPT: -8%; IL1B secr inh: 33

What do the screens show for `Cc1cc(C)cc(NC(=S)N=Nc2c(O)n(C)c3ccc(S(=O)(=O)N4CCOCC4)cc23)c1`?
DT40 TDP1 no CPT: 4.6µM*; RORg inh: inconclusive; TDP1 cell CPT: 1.2µM*; IL1B secr inh: -4; VP16 counter: -90%; ELG1 repair inh: inconclusive

Results for CC(C)C1=CC(=Nc2ccc(S(N)(=O)=O)cc2)C=C(C(C)C)C1=O ?
DT40 TDP1 no CPT: 23µM*; RORg inh: 1%; TDP1 cell CPT: 16µM*; IL1B secr inh: -57*; VP16 counter: -13%; ELG1 repair inh: inconclusive

How did Cc1ccc(S(=O)(=O)N2CCN(c3ncnc4sccc34)CC2)cc1 do in these assays?
DT40 TDP1 no CPT: 3.3µM*; RORg inh: inconclusive; TDP1 cell CPT: 7.3µM*; IL1B secr inh: -10; VP16 counter: 5µM*; ELG1 repair inh: 9.2µM*

How did COc1ccc(-c2cnc(N)n2C)cc1 do in these assays?
DT40 TDP1 no CPT: inconclusive; RORg inh: -28%; TDP1 cell CPT: -14%; IL1B secr inh: -18; VP16 counter: 0%; ELG1 repair inh: 6%

What do the screens show for `COC(=O)c1ccc(COC(=O)CCC(=O)c2cccs2)cc1`?
DT40 TDP1 no CPT: 3%; RORg inh: -4%; TDP1 cell CPT: 19%; IL1B secr inh: 42; VP16 counter: 25%; ELG1 repair inh: inconclusive

What do the screens show for `Cc1ccc(Cc2c(-c3ccccc3)nc3c(Cl)cc(C(F)(F)F)cn23)cc1`?
DT40 TDP1 no CPT: -3%; TDP1 cell CPT: -4%; IL1B secr inh: 37
